# Compound activity as filed in PubChem BioAssay.
# EPAC1 ag – activates human EPAC1 exchange factor | EPAC1 agonist qHTS, biochemical assay; response scale: 100% = response to 6.5 mM cAMP | Potency, µM (series often up to 154 µM), for the others: at the highest dose activation, most hits filed as activators | hit rate 0.073% among 360,000 | O95398; note: nearly all actives have a fitted effect of over 60% in size
# Target sequence (O95398 whole entry, looked up): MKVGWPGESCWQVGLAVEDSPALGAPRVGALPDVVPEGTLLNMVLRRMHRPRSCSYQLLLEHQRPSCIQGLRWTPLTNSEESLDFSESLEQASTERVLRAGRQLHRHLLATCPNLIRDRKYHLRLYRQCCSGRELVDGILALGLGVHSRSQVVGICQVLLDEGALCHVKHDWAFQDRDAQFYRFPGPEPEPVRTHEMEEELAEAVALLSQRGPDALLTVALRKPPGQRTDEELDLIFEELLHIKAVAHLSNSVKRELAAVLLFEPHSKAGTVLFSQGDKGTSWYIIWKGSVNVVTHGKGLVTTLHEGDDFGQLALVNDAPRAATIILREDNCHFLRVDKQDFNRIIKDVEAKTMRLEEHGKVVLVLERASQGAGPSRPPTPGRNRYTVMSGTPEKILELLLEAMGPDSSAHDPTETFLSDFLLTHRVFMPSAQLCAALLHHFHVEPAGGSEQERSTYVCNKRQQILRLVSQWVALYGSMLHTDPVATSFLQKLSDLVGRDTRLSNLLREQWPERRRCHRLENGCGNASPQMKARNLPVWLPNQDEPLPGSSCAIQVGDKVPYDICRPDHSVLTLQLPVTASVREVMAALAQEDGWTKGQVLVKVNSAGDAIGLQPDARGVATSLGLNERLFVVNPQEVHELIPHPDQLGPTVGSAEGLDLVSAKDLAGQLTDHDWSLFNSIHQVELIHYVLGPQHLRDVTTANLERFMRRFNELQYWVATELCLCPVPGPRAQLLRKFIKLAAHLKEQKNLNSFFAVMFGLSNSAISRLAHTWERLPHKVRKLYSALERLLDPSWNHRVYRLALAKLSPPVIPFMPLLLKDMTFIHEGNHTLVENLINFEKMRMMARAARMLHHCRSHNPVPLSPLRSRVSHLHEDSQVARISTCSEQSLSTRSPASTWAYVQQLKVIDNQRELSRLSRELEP
#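 Compounds were pinned as a concentration titration into mixtures of EPAC1 (100 nM), BODIPY-GDP-loaded Rap1B (250 nM) and GDP (50 uM). After 5 min at room temperature, fluorescence was followed for 30 min; activity was scaled to 6.5 mM cAMP.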
# EPAC2 ag – activates human EPAC2 exchange factor. EPAC2 activation, biochemical qHTS; response scale: 100% = 6.5 mM cAMP response. Potency, µM (titrated, usually from 154 µM), for inactives: at the top dose activation, most hits filed as activators. Q8WZA2. hit rate 0.079% among 360,000; note: nearly all actives have a fitted effect of over 50% in size
#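 Setup: EPAC2 100 nM, labeled Rap1B complex 250 nM, free GDP 50 uM. Compound titrations pinned in, brief spin, 5 min room temperature incubation. Kinetic fluorescence read over 30 min, normalized to 6.5 mM cAMP.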
# EPAC1 antag – EPAC1 (human) antagonism | O95398 | EPAC1 GEF assay, Rap1b-BODIPY-GDP exchange fluorescence | Potency, µM (titrated, usually from 115 µM), without a hit: at the top dose activity change, negative = inhibition, usual class: inhibitors | hit rate 0.14% among 360,000 | AID 720709;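 note: plate controls were vehicle for no effect and positive control for full effect; nearly all actives have a fitted effect of over 50% in size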
# EPAC2 antag – EPAC2 (human) antagonism; hit rate 0.18% among 360,000; AID 720708; EPAC2 GEF exchange of Rap1B-BODIPY-GDP, fluorescence; Potency, µM (top dose mostly 114 µM), inactives show top-dose activity, negative = inhibition, usual class: inhibitors; Q8WZA2; note: % is set by controls: 0 for no effect and ±100 for the full control effect; nearly all actives have a fitted effect of over 45% in size
# * marks the source's active call; other numbers are inactive results; i = inactive; ? = inconclusive. A selection: hits, their analogues and other compounds. The true share with any hit is near 0.39%. Calls come from the whole dose curve; as a rule, active = well fitted curve in the direction sought with a large enough effect; inconclusive = small, poorly fitted or top-dose-only effect, or another doubt; inactive = no such curve, though single readings can be large; an effect the other way counts as inactive or inconclusive. Potency is the fitted concentration of half-maximal effect.
SMILES,EPAC1 ag,EPAC2 ag,EPAC1 antag,EPAC2 antag
O=C1NC(=O)N(c2ccccc2)C(=O)/C1=C/c1ccc(Sc2ccccc2)o1,7.5%,1.9%,10.6%,3.2%
CN1C(=O)/C(=C/c2cccn2-c2ccc3ccccc3c2)C(=O)NC1=S,-16.1%,-4.4%,31.6µM*,1.0%
CCOc1cccc(N2C(=O)/C(=C/c3ccco3)C(=O)NC2=S)c1,0.5%,1.6%,?,35.0%
COc1cccc(Cn2c(=O)oc3ccccc32)c1,-5.7%,-2.1%,-27.6%,?
CCOP(=S)(OCC)Oc1cc(C)nc(C(C)C)n1,12.1%,-10.5%,-4.8%,22.4µM*
FC(F)(F)c1cccc(CC2CN(Cc3ccccc3)Cc3ccccc3N2c2cc(Cl)cc(Cl)c2)c1 (configuration not stated),-2.9%,-3.1%,11.5%,2.7%
CCOc1ccccc1-n1c(O)c(C=Nc2ccc(N(CC)CC)cc2)c(=O)[nH]c1=O,70.8µM*,100µM*,8.0%,32.2%
CCN(CC)c1ccc(N=Cc2c(O)n(-c3ccccc3C)c(=O)[nH]c2=O)cc1,100µM*,89.1µM*,-0.7%,9.2%
O=[N+]([O-])c1cccc(NP(=O)(Oc2ccccc2)Oc2ccccc2)c1,11.7%,11.5%,0.2%,25.1µM*
Oc1ccc(Cl)cc1Cc1ccccc1,0.0%,11.5%,-13.7%,?
O=C1NC(=O)N(Cc2ccc(F)cc2)C(=O)/C1=C\c1ccc([N+](=O)[O-])s1,-9.3%,-3.8%,20µM*,0.2%
COc1ccc(N2C(=O)/C(=C/c3cccs3)C(=O)NC2=S)cc1,7.8%,0.4%,-10.5%,7.5%
CCOC(=O)C1CCCN(c2ccc([N+](=O)[O-])c3nonc23)C1 (configuration not stated),89.1µM*,100µM*,78.6%,117.8%
O=P(Nc1cccc(F)c1)(Oc1ccccc1F)Oc1ccccc1F,14.2%,22.6%,?,35.5µM*
O=c1nc(/C=C/c2ccc(Cl)cc2Cl)cc(C(F)(F)F)[nH]1,-19.9%,-2.3%,?,56.2µM*
CCOc1cc(-c2c(C#N)c(=O)[nH]c3c2c(C)nn3-c2ccc(F)cc2)ccc1O,-3.1%,-15.0%,?,-3.7%
S=C(Nc1ccccc1)Nc1ccccn1,89.1µM*,2.4%,14.8%,-4.6%
CCOC(=O)c1cc(CC)sc1/N=C/c1c(O)[nH]c(=S)[nH]c1=O,6.3%,63.1µM*,-14.7%,30.9%
COc1ccc2c3c([nH]c2c1)C(C)=NCC3,-9.6%,2.0%,4.2%,6.8%
COCCCn1c(N)c(C(=O)NCCC(C)C)c2nc3ccccc3nc21,23.1%,-3.1%,50.1µM*,?
Cc1cc(C)cc(N2C(=O)NC(=O)/C(=C\c3cccn3-c3ccccc3)C2=O)c1,-1.3%,16.7%,-25.7%,-5.4%
COC1C(C)OC(OC2CC(C)(O)Cc3cc4c(c(O)c32)C(=O)c2c(O)cc3c(c2C4=O)OC2OC3(C)C(O)C(N(C)C)C2O)C(OC)C1(C)OC (configuration not stated),100µM*,11.7%,130.4%,9.8%
CCN(CC)c1ccc(N=Cc2c(O)n(-c3ccccc3)c(=O)[nH]c2=O)cc1,-17.7%,-9.9%,-9.3%,39.9%
CCCCn1c(NS(=O)(=O)c2ccc(C)cc2)c(C(=O)OCC)c2nc3ccccc3nc21,112µM*,-8.3%,?,-9.2%
O=C1C=CC(=O)C2C1C1(Cl)C(Cl)=C(Cl)C2(Cl)C1(Cl)Cl (configuration not stated),-0.7%,9.1%,-12.0%,56.2µM*
SMILES,EPAC1 ag,EPAC2 ag,EPAC1 antag,EPAC2 antag
O=C1NC(=O)N(Cc2ccco2)C(=O)/C1=C/c1ccc(-c2cccc([N+](=O)[O-])c2)o1,3.6%,-0.4%,50.1µM*,-26.7%
COC(=O)C1=C(C(=O)OC)C2c3ccccc3C1c1ccccc12,0.7%,5.9%,-20.5%,-19.5%
C/C(=C/CCC(C)[C@H]1CC[C@@]2(C)C3=C(CC[C@]12C)[C@@]1(C)CCC(=O)C(C)(C)[C@@H]1CC3)C(=O)O (some centres not stated),-28.7%,-0.7%,?,?
COc1ccc(N2C(=O)/C(=C/C=C/c3ccccc3[N+](=O)[O-])C(=O)NC2=S)cc1,-3.8%,-4.4%,44.7µM*,-7.6%
Cc1cc(C(C#N)c2ccc(Cl)cc2)c(Cl)cc1NC(=O)c1cc(I)cc(I)c1O (configuration not stated),-15.8%,-10.8%,?,50.1µM*
COc1cccc(NP(=O)(Oc2ccc(Cl)cc2)Oc2ccc(Cl)cc2)c1,2.9%,-0.6%,-22.6%,-6.7%
COc1ccc(CN2C(=O)NC(=O)/C(=C\c3ccco3)C2=O)cc1,-6.5%,4.4%,50.1µM*,2.3%
COC(=O)C1C2c3ccccc3C(c3ccccc32)C1(C)C(=O)OC (configuration not stated),2.1%,7.1%,3.9%,31.6µM*
Cc1ccc(-c2[nH]c(=S)[nH]c(=O)c2C#N)cc1,6.3%,4.9%,?,-9.9%
CCCCCN1C(=O)c2ccccc2[C@@]2(C(=O)OCC)Cc3cc(OC)ccc3[C@@H]12,-6.0%,14.3%,-9.2%,?
Cc1ccc(C(O)P(=O)(OCCC(C)C)c2ccc(N(C)C)cc2)cc1 (configuration not stated),-19.8%,-13.7%,3.2%,?
CNCC[C@@H](Oc1ccc(C(F)(F)F)cc1)c1ccccc1,-0.2%,4.0%,-12.0%,0.4%
Oc1ccc(Cl)cc1Cc1cc(Cl)ccc1O,3.8%,8.6%,-13.2%,79.4µM*
CCCCCCC1CC(C)(C(=O)CNc2nncs2)OC1=O (configuration not stated),5.3%,-2.8%,-6.1%,?
CC1=NCCc2c1[nH]c1cc(O)ccc21,112µM*,100µM*,70.6%,i
COc1ccc(/C=C2/C(=O)N(Cc3ccco3)C(=O)N(C(C)C)C2=O)cc1,-4.7%,-9.5%,31.6µM*,40.5%
N#CC(C#N)=Cc1ccc(N2CCOCC2)cc1,-0.6%,-12.2%,-5.5%,5.6%
CC(C)CC[C@@H](O)[C@](C)(O)C1CC[C@@]2(O)C3=CC(=O)[C@@H]4C[C@@H](O)[C@@H](O)C[C@]4(C)C3CC[C@]12C (some centres not stated),-23.3%,3.8%,4.9%,40.4%
O=C(OC1CCN(CCCl)CC1)C(c1ccccc1)c1ccccc1,6.5%,9.7%,2.5%,12.6µM*
CCCCn1c(NC(=O)c2ccco2)c(C(=O)OCC)c2nc3ccccc3nc21,6.9%,4.7%,?,9.1%
O=C1NC(=O)N(c2ccccc2F)C(=O)/C1=C/c1ccc(Sc2nc3ccccc3[nH]2)o1,13.6%,-0.7%,25.1µM*,-1.3%
CC[C@H](C)/C=C(C)/C=C/C1=CC2=C(Cl)C(=O)[C@](C)(OC(C)=O)C(=O)C2=CO1,11.6%,9.7%,?,8.91µM*
Cc1cccc(NC(=O)C2CCCN(S(=O)(=O)c3ccc4c(c3)oc(=O)n4C)C2)c1 (configuration not stated),3.2%,?,0.2%,-8.9%
CCOC(=O)c1c(/N=C/C2C(=O)NC(=O)NC2=O)sc2c1CCC2,-12.3%,8.8%,-16.9%,-20.3%
